Compounds with a hit are over-represented: about 2.4% of the library has one in this group of screens.
Pol eta inh = DNA polymerase eta (human) inhibition. Q9Y253. recombinant Pol eta, fluorescent DNA replication assay. Potency, µM (series often up to 114 µM), for inactives: at the top dose activity change, negative = inhibition, most hits filed as inhibitors. 390,000 compounds, 1.2% hits. AID 588591; note: % is set by controls: 0 for no effect and ±100 for the full control effect
Target sequence (Q9Y253 whole entry, looked up): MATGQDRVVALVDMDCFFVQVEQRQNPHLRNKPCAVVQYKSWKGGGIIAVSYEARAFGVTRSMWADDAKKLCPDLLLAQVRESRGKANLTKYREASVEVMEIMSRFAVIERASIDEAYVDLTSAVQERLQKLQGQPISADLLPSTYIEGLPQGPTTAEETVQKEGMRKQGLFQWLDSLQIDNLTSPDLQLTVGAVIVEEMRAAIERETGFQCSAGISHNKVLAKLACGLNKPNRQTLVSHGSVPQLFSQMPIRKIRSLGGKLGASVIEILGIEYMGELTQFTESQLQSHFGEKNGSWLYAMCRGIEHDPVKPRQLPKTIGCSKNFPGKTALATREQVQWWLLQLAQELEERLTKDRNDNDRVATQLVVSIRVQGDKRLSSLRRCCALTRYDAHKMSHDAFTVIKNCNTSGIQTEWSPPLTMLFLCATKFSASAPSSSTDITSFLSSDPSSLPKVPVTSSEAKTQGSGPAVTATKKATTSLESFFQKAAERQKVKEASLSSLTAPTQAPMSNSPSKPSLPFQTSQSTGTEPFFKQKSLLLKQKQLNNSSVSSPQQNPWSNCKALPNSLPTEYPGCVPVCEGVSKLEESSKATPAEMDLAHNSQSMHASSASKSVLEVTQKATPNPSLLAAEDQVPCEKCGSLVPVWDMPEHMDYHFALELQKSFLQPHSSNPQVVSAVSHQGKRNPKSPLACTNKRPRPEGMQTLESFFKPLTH
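Fluorescent replication assay: 50 nM final substrate added after a 15 min room-temperature compound preincubation with 10 nM enzyme. Signal taken at 0 min and again at 10 min.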
POLI inh = blocks human DNA polymerase iota activity. Pol iota fluorescent replication assay, 10 min. Potency, µM (top dose mostly 115 µM), for the others: top-dose activity, negative = inhibition, hits mostly inhibitors. 390,000 compounds, 1% hits
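Fluorescent replication assay read twice, at 0 min and 10 min after adding 50 nM (final) substrate. Enzyme (10 nM) and compounds were first incubated 15 min at room temperature; enzyme-free buffer wells were negative controls.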
Pol beta inh = DNA polymerase beta (human) inhibition; P06746; Pol beta primer extension/strand displacement, fluorescence kinetic; Potency, µM (titrated, usually from 114 µM), for inactives: at the highest dose activity change, negative = inhibition, most hits filed as inhibitors; 340,000 compounds, 1.3% hits; AID 485314; note: % is set by controls: 0 for no effect and ±100 for the full control effect
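Kinetic readout of DNA synthesis with strand displacement by Pol beta. Compound and 10 nM enzyme sit 15 min at room temperature; 50 nM substrate starts the reaction, read immediately and at 10 min.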
FEN1 inhibitor = human FEN1 inhibition. Recombinant FEN1 flap cleavage, fluorescence, 15 min. P39748. 390,000 compounds, 0.35% hits. Potency, µM (top dose mostly 114 µM), inactives show at the highest dose activity change, negative = inhibition, usual class: inhibitors; note: % is set by controls: 0 for no effect and ±100 for the full control effect; nearly all actives have a fitted effect of over 65% in size
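Potency values derive from four-parameter Hill fits of normalized qHTS data. The reaction used 10 nM FEN1 preincubated 15 min at room temperature with compound, then 50 nM DNA substrate, read at 0 and 15 min.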
Pol kappa inh = blocks human DNA polymerase kappa activity; Q9UBT6; purified Pol kappa, fluorescent DNA synthesis assay, 10 min; Potency, µM (titrated, usually from 107 µM), for inactives: at the highest dose activity, negative = inhibition, most hits filed as inhibitors; 400,000 compounds, 0.53% hits; AID 588579; note: % is set by controls: 0 for no effect and ±100 for the full control effect
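First, compounds were pin-transferred onto 10 nM Pol kappa. After 15 min at room temperature, substrate was added to 50 nM final. Fluorescence was then measured kinetically at 0 and 10 min.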
WRN inhibitor = WRN helicase (human) inhibition; Q14191; WRN helicase unwinding, fluorescent forked duplex, kinetic; Potency, µM (titrated, usually from 114 µM), for inactives: at the highest dose activity change, negative = inhibition, actives largely listed as inhibitors; 360,000 compounds, 0.46% hits; AID 651768; note: % is set by controls: 0 for no effect and ±100 for the full control effect; nearly all actives have a fitted effect of over 55% in size
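Primary qHTS, 1536-well format. 20 nM WRN + compound, 15 min RT; start with 100 nM forked fluorophore/quencher duplex, 2 mM ATP (final); kinetic read ex 525/em 598 nm.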
Numbers without * were called inactive; ? = inconclusive; . = no result shown; [ ] = another dose, or the depositor's remark. Calls come from the whole dose curve; as a rule, active = well fitted curve in the direction sought with a large enough effect; inconclusive = small, poorly fitted or top-dose-only effect, or another doubt; inactive = no such curve, though single readings can be large; an effect the other way counts as inactive or inconclusive. Potency is the fitted concentration of half-maximal effect.

SMILES	Pol eta inh	POLI inh	Pol beta inh	FEN1 inhibitor	Pol kappa inh	WRN inhibitor
CCCC1=Nc2cc(C(=O)NCc3ccccc3)ccc2Sc2ccccc21	-26%	-13%	?	-21%	-12%	.
Cc1ccc(/C=C2\SC(=S)N(/N=C/c3cc([N+](=O)[O-])ccc3O)C2=O)o1	10µM*	4.5µM*	8.9µM*	50µM*	20µM*	35µM*
CCCCS(=O)(=O)/C=C\C=C/S(=O)(=O)CCCC	?	?	?	-5%	-12%	45µM*
N[C@H](C(=O)O)[C@H]1C[C@H]1C(=O)O	.	.	.	.	6%[19.4 µM]	.
CC(=O)c1c(CC(=O)O)[nH]n(-c2nc3ccccc3s2)c1=O	50µM*	?	32µM*	-23%	?	?
O=Nc1ccc(NOC(=O)c2ccccc2Br)cc1	6%	120%	79µM*	-2%	-14%	10%
Cc1cc(C(=O)Nc2ccc(Cl)cc2)c(C)n1-c1ccccc1	-25%	136%	0%	-6%	-10%	-21%
O=C(N/N=C/c1ccc([N+](=O)[O-])cc1)c1cccs1	?	71µM*	32µM*	-1%	?	6%[11.6 µM]
COCCCNC(=O)c1ccc(Cn2c(=O)c3ccccc3n(CC(=O)Nc3c(C)cccc3C)c2=O)cc1	-11%	89µM*	50µM*	2%	-32%	.
O=C(Nc1ccc(Br)cc1F)c1cnn2c1NC(=C1CC1)C=C2C(F)F	.	?	.	9%	32µM*	.
CCCCCCC[n+]1ccc(C)c2ccccc21	.	22%	.	3%	-5%	.
O=C(Nc1ccc2[nH]c(=S)sc2c1)Nc1ccccc1F	79µM*	?	-1%	-19%	8%	-4%
COc1ccc(C)cc1NC(=O)COc1cc(=O)n(C)c2ccccc12	-15%	15%	25%	-15%	4%	.
C=CCn1c(SC(C)C#N)nc2ccccc2c1=O (configuration not stated)	.	18%	.	15%	-4%	.
NC(=O)NC(=O)CC1S/C(=N/N=C2\CSC(=O)N2)NC1=O (configuration not stated)	-9%	?	-16%	-13%	-22%	-4%[57.1 µM]
CCOc1ccc(C[C@H]2NC(=O)CCSSC[C@@H](C(=O)N3CCC[C@H]3C(=O)N[C@@H](CCCN)C(=O)NCC(N)=O)NC(=O)[C@H](CC(N)=O)NC(=O)[C@H]([C@@H](C)O)NC(=O)[C@H]([C@@H](C)CC)NC2=O)cc1	.	.	.	.	-7%[12 µM]	.
CCS(=O)(=O)N1Cc2ccccc2CC1C(=O)Nc1ccc(F)c(F)c1F (configuration not stated)	-6%	16%	9%	11%	-19%	1%
CNc1ccc(Br)cc(C(=O)/C=C/c2ccc(OC)cc2)c1=O	?	?	28µM*	4%	-17%	-8%[11.6 µM]
Cc1ccc(C(=O)ONc2ccc(N=NC(=O)c3ccccc3O)cc2)cc1	8.9µM*	2%	7%	1%	-21%	-35%[57.1 µM]
COc1nc(N)nc(NC(=O)c2cccs2)c1N=O	-17%	28µM*	.	-6%	2%	?
CCC(C)NC(=O)c1ccc2nc(-c3ccco3)c(-c3ccco3)nc2c1 (configuration not stated)	.	22µM*	.	?	?	.
Cc1nn(-c2ccc(Cl)cc2)c(=O)c2ccccc12	-12%	-3%	0%	-8%	-8%	-2%
C[N+]1(CC(=O)c2ccc(Cl)c(Cl)c2)CCOCC1	.	6%	.	3%	-24%	.
COc1cccc(CNC(=O)c2ccc3c(c2)N(C)C(=O)C2CCCCN32)c1 (configuration not stated)	2%	-10%	11%	-11%	-6%[60.1 µM]	.
C=CCc1cccc2cc(C(=O)O)c(=O)oc12	1%	13%	18%	-15%	0%	-7%
O=C(Cn1ncn2c(cc3ccccc32)c1=O)NCc1ccco1	89µM*	?	50µM*	2%	3%[60.1 µM]	-36%[57.1 µM]
